# According to PubChem BioAssay (NCATS):
# Starred links: 1 amine or outer side, 2 acyl side, 3 side chain; linkers in the order of their positions; H or OH if unused. Positions of bridges follow the written chain, without caps; N, C: chain ends. Non-standard residues stand in square brackets, D forms with d. Residues, ends and D or L forms follow the SMILES beside them. *: point of attachment. X2 = NC1=C[C@@H](O)C[C@H]([C@H](N[*:1])C(=O)[*:2])N1; ΔAla(3-NHCONH2) = NC(=O)NC=C(N)C(=O)O; β3hOrn = NCCC[C@H](N)CC(=O)*; Dap = NC[C@H](N)C(=O)O
# Experiment: qHTS profiling for inhibitors of Plasmodium falciparum (HB3) proliferation (AID 743324);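 also: 100% = DMSO vehicle wells and 0% = artemisinin-treated control wells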
# Settings: Plasmodium falciparum HB3 blood-stage proliferation; at 28.7 µM (top of the series)
# How it was run: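 SYBR Green fluorescence (485 ex/535 em) of lysed cultures, incubated overnight at room temperature in the dark, quantifies parasite DNA. Infected erythrocytes at 0.3% parasitemia and 2.5% hematocrit were exposed 72 h; values normalized to DMSO and 0.29 uM artemisinin controls.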
row,SMILES,"remaining proliferation (% of control), lower = more inhibition"
1,C[C@@H]1Cc2c([nH]c3cc(Cl)c(F)cc23)[C@]2(N1)C(=O)Nc1ccc(Cl)cc12,-0.181%
2,O=C([C@H](Cc1ccc(OS(=O)(=O)c2ccccn2)cc1)NS(=O)(=O)c1ccccn1)N1CCN(c2ccccc2)CC1,18.6%
3,O=C([C@H](Cc1ccc(O[S+](=O)([O-])c2ccccn2)cc1)N[S+](=O)([O-])c1cccnc1)N1CCN(c2ccccc2)CC1,2.38%
4,CCOc1ccc(F)cc1C1(O)C(N)=Nc2ccc(Cl)cc21 (centres undefined),1.54%
5,O=C([C@H](Cc1ccc(OS(=O)(=O)c2cccc3cnccc23)cc1)NS(=O)(=O)c1cccc2cnccc12)N1CCN(c2ccccc2)CC1,0.712%
6,O=C([C@H](Cc1ccc(O[S+](=O)([O-])c2cccc3cnccc23)cc1)N[S+](=O)([O-])c1cccnc1)N1CCN(c2ccccc2)CC1,-0.812%
7,CCN(CC)CCOc1ccc2c(=O)c3ccc(Cl)cc3n(CCN(CC)CC)c2c1,-0.0504%
8,O=C([C@H](Cc1ccc(O[S+](=O)([O-])c2cccc3cccnc23)cc1)N[S+](=O)([O-])c1cccc2cnccc12)N1CCN(c2ccccc2)CC1,0.212%
9,CCCC[C@@H]1C[C@@H](C(=O)NC([C@H](C)Cl)[C@H]2O[C@H](S)[C@H](O)[C@@H](O)[C@@H]2O)N(C)C1 (some centres undefined),31.5%
10,O=C([C@@H](Cc1ccc(O[S+](=O)([O-])c2ccccn2)cc1)N[S+](=O)([O-])c1cccc2cccnc12)N1CCN(c2ccccc2)CC1,0.71%
11,CO[C@@]12[C@H](COC(N)=O)C3=C(C(=O)C(C)=C(N)C3=O)N1C[C@H]1N[C@H]12,-0.956%
12,CC(C)(C)OC(=O)N[C@@H](Cc1ccc(O[S+](=O)([O-])c2ccccn2)cc1)C(=O)N1CCN(c2ccccc2)CC1,2.38%
13,O=C([C@@H](Cc1ccc(O[S+](=O)([O-])c2cccc3cccnc23)cc1)N[S+](=O)([O-])c1cccc2cccnc12)N1CCN(c2ccccc2)CC1,1.75%
14,CC(C)(C)OC(=O)N[C@@H](Cc1ccc(O[S+](=O)([O-])c2cccc3cccnc23)cc1)C(=O)N1CCN(c2ccccc2)CC1,-0.0202%
15,O=C([C@H](Cc1ccc(O[S+](=O)([O-])c2cccnc2)cc1)N[S+](=O)([O-])c1cccnc1)N1CCN(c2ccccc2)CC1,3.22%
16,Cc1nc2c(C#N)cccc2n1-c1ccc(C(=O)NC2CC2)s1,1.16%
17,COC(=O)[C@H](Cc1ccc(O[S+](=O)([O-])c2cccc3cnccc23)cc1)N[S+](=O)([O-])c1ccc2cnccc2c1,6.01%
18,CS(=O)(=O)c1ccc(-c2cnc(N)c(-c3ccc(C(F)(F)F)nc3)c2)cc1,4.13%
19,O=C(OCc1ccccc1)N1CCN(C(=O)[C@H](Cc2ccc(O[S+](=O)([O-])c3cccc4cnccc34)cc2)N[S+](=O)([O-])c2cccc3cnccc23)CC1,-0.068%
20,O=C1CCC(C2=C(O)c3ccccc3C(=O)C2=O)CC1,5.38%
21,O=CN(O)CCCP(=O)(O)O,14.2%
22,O=C([C@H](Cc1ccc(O[S+](=O)([O-])c2ccccn2)cc1)N[S+](=O)([O-])c1cccc2cnccc12)N1CCN(c2ccccc2)CC1,0.0492%
23,C[C@H]1Cc2c([nH]c3cc(Cl)c(F)cc23)[C@@]2(N1)C(=O)Nc1ccc(Cl)cc12,0.369%
24,O=C([C@H](Cc1ccc(O[S+](=O)([O-])c2cccnc2)cc1)N[S+](=O)([O-])c1ccccn1)N1CCN(c2ccccc2)CC1,2.47%
25,N[C@@H](Cc1ccc(OS(=O)(=O)c2ccccn2)cc1)C(=O)N1CCN(c2ccccc2)CC1,67%
26,O=C1C(=O)c2ccccc2C(O)=C1C1CCCCC1,3.28%
27,O=C([C@H](Cc1ccc(O[S+](=O)([O-])c2cccc3cccnc23)cc1)N[S+](=O)([O-])c1ccccn1)N1CCN(c2ccccc2)CC1,-0.011%

# Experiment: qHTS profiling of the MIPE4 collection as inhibitors of Plasmodium falciparum (3D7) proliferation (AID 743344);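 also: scaled between DMSO vehicle wells and 0.29 µM artemisinin as full inhibition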
# Settings: P. falciparum 3D7 in erythrocytes, SYBR Green DNA fluorescence, 72 h; at 28.5 µM (top of the series)
# How it was run: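 Parasite DNA was quantified by SYBR Green I fluorescence (ex 485, em 535 nm) after overnight lysis in saponin/Triton buffer at room temperature. Cultures at 0.3% parasitemia and 2.5% hematocrit were first exposed to compound for 72 h at 37 C; signals were normalised to artemisinin (0.29 uM) and vehicle wells.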
row,SMILES,"parasite growth, % of DMSO control"
1,C[C@H]1C[C@H]2C3CCC4=CC(=O)C=C[C@@]4(C)[C@@]3(Cl)[C@@H](O)CC2(C)[C@@]1(OC(=O)c1ccco1)C(=O)CCl (some centres undefined),5.13%
2,CN(C)CCC=C1c2ccccc2COc2ccccc21,86.6%
3,CO[C@H]1C=CO[C@@]2(C)Oc3c(C)c(O)c4c(O)c(c(C=NN5CCN(C)CC5)c(O)c4c3C2=O)NC(=O)C(C)=CC=CC(C)[C@H](O)[C@@H](C)[C@@H](O)[C@@H](C)[C@@H](OC(C)=O)[C@H]1C (some centres undefined),4.07%
4,CCOc1ccc(F)cc1C1(O)C(N)=Nc2ccc(Cl)cc21 (centres undefined),5.08%
5,COC1=C2C[C@H](C)C[C@H](OC)[C@@H](O)[C@@H](C)C=C(C)[C@H](OC(N)=O)[C@@H](OC)C=CC=C(C)C(=O)NC(=CC1=O)C2=O,5.44%
6,CCN(CC)CCOc1ccc2c(=O)c3ccc(Cl)cc3n(CCN(CC)CC)c2c1,4.98%
7,CCCC[C@@H]1C[C@@H](C(=O)NC([C@H](C)Cl)[C@H]2O[C@H](S)[C@H](O)[C@@H](O)[C@@H]2O)N(C)C1 (some centres undefined),29.2%
8,NCCC[C@H](N)CC(=O)N[C@H]1CNC(=O)[C@H]([C@H]2C[C@H](O)C=C(N)N2)NC(=O)C(=CNC(N)=O)NC(=O)[C@H](CO)NC(=O)[C@H](CO)NC1=O (β3hOrn-[Dap]SS[ΔAla(3-NHCONH2)][X2]; lactam 1-C),96%
9,Cc1nc2c(C#N)cccc2n1-c1ccc(C(=O)NC2CC2)s1,6.59%
10,O=CN(O)CCCP(=O)(O)O,14.4%
11,C[C@H]1Cc2c([nH]c3cc(Cl)c(F)cc23)[C@@]2(N1)C(=O)Nc1ccc(Cl)cc12,5.02%
12,CN([C@@H](Cc1ccc(O[S+](=O)([O-])c2cccc3cnccc23)cc1)C(=O)N1CCN(C(=O)OCc2ccccc2)CC1)[S+](=O)([O-])c1cccc2cnccc12,4.76%
